From PubChem
HTT-AS act – HTT-AS promoter activation; HEK293 HTT-AS promoter firefly luciferase reporter, 24 h; response scale: percent change from vehicle, -100% = no light; Potency, µM (highest dose often 57.5 µM), most hits filed as activators; 48,000 tested, 0.24% active; note: nearly all actives have a fitted effect of over 55% in size
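Quantitative HTS used concentration series of up to 57.5 uM final on HEK293 luciferase reporter cells, 24 h at 37 degrees C. Readout was Dual-Glo firefly luminescence.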
GALC G270D up – enhancers of human galactocerebrosidase G270D mutant activity in cells; P54803; 145M-Twi-hGALC-G270D cells (Twitcher mouse brain line with human GALC G270D), HMU-beta-Gal fluorescence, 48 h; Potency, µM (titrated, usually from 57.5 µM), actives largely listed as activators; 45,000 tested, 0.1% active; AID 1159614; note: nearly all actives have a fitted effect of over 65% in size
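Fluorogenic HMU-b-Gal hydrolysis (0.1 mM final, pH 5.2 citrate-phosphate with 1 mg/mL sodium taurocholate; carbonate stop buffer) measures mutant GALC activity after compound treatment of live 145M-Twi Twitcher brain cells stably carrying human GALC-G270D, with wild-type GALC line alongside; activation sought.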
NTMT1 inh – NTMT1 methyltransferase inhibition. NTMT1 MTase-Glo SAH luminescence, purified enzyme. Potency, µM (highest dose often 114 µM), usual class: inhibitors. 59,000 tested, 2.5% active. AID 1645870; note: nearly all actives have a fitted effect of over 65% in size
FH mod – Identification of activators of human fumarate hydratase by quantitative high-throughput screening. Fumarate hydratase, mitochondrial (Homo sapiens), P07954. FH coupled MDH/diaphorase resazurin fluorescence, 15 min. Potency, µM (series often up to 79.9 µM), hits mostly inhibitors. 54,000 tested, 0.22% active. AID 1347055, 2019; note: the screen sought activators but most active calls are inhibition curves; nearly all actives have a fitted effect of over 45% in size
Target sequence (P07954 whole entry, looked up): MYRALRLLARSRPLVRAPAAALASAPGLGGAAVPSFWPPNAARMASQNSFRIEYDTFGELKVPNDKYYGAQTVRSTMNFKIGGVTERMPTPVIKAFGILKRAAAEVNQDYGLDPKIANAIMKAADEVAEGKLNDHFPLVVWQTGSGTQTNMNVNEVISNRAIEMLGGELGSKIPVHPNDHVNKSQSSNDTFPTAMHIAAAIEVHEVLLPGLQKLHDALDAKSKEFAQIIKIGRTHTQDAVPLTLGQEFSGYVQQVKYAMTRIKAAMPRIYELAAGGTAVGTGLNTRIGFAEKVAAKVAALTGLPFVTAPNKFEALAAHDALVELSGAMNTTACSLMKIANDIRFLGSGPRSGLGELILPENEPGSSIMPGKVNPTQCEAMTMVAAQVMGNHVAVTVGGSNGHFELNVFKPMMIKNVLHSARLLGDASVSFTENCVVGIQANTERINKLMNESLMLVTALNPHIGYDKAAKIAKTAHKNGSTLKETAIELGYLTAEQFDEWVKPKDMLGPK
GPR32 ag – agonists of human resolvin D1 receptor DRV1 (GPR32); activation, % at 76.9 µM; O75388; CHO-K1 GPR32 beta-arrestin PathHunter luminescence, 90 min; zero percent set by DMSO-only wells; 48,000 tested, 2.5% active;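 active = activation of at least 60% and not above a set upper limit, about 1 call in 100 departs from these limits; inconclusive = activation of 40% to 60%, or above that upper limit; inactive = activation under 40%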
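Cells are plated overnight, treated with compounds in DMSO for 90 minutes at 37 °C, and developed with PathHunter detection reagent for 1 hour before luminescence is read; signal reflects beta-arrestin binding to GPR32 in engineered CHO-K1 cells.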
HTT prom inh – HTT promoter inhibition | HEK293 HTT promoter firefly luciferase reporter, 24 h | Potency, µM (titrated, usually from 57.5 µM), most hits filed as inhibitors | 48,000 tested, 0.93% active | AID 1508623; note: nearly all actives have a fitted effect of over 50% in size
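Firefly luciferase readout (Dual-Glo, 10 min RT) after 24 h, 37 °C compound exposure (final up to 57.5 uM) of HEK293 reporter cells cultured 24 h beforehand; PTC124 at 50 uM final as control inhibitor; activity scaled vehicle 0%, zero RLU -100%.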
Numbers stand for hits; ! = not confirmed by another sample; [ ] = another dose, or the depositor's remark. This is a sample that favours compounds with a hit; in the whole collection about 4.7% have one here. Unless noted, calls come from the whole dose curve; as a rule, active = well fitted curve in the direction sought with a large enough effect; inconclusive = small, poorly fitted or top-dose-only effect, or another doubt; inactive = no such curve, though single readings can be large; an effect the other way counts as inactive or inconclusive.

Results for CC1CCN(c2nc3ccc(C(=O)NCCc4ccc(S(N)(=O)=O)cc4)cc3s2)CC1 ?
HTT-AS act: inconclusive; GALC G270D up: inactive; NTMT1 inh: 89µM; FH mod: inactive; GPR32 ag: inactive; HTT prom inh: 0.4µM

What do the screens show for `CC(=O)c1cccc(NC(=O)CN2C(=O)c3ccccc3Sc3ncccc32)c1`?
HTT-AS act: inconclusive; GALC G270D up: inactive; NTMT1 inh: inactive; FH mod: inactive; GPR32 ag: 72; HTT prom inh: inactive

Results for C[C@]12CC[C@@H]3c4ccc(O)cc4CC[C@H]3[C@@H]1CC[C@@H]2O ?
NTMT1 inh: inconclusive; FH mod: inactive; GPR32 ag: inactive

What do the screens show for `CCc1cccc(NC(=O)Cn2c(=O)n(CC(=O)NCCc3ccccc3)c(=O)c3ccccc32)c1`?
HTT-AS act: inactive; GALC G270D up: inactive; NTMT1 inh: inactive; FH mod: inactive; GPR32 ag: 81.2; HTT prom inh: inactive

What do the screens show for `O=[S+]([O-])(Nc1ccccc1)c1ccc(NCc2cccc(Cl)c2F)cc1`?
NTMT1 inh: inactive

Results for COc1ccccc1OC(C)C(=O)N1CCC(c2nc3ccccc3s2)CC1 (stereo not given) ?
HTT-AS act: inactive; GALC G270D up: inconclusive; NTMT1 inh: inactive; FH mod: inactive; GPR32 ag: 85; HTT prom inh: inconclusive

How did CN(C)CCOc1ccc(-c2nc(-c3ccc4c(c3)CC/C4=N/O)c(-c3ccncc3)[nH]2)cc1 do in these assays?
NTMT1 inh: 25µM; FH mod: inactive

Results for CC(C)C1=CCC(C)(O)C(OC2OC(CO)C(O)C(O)C2O)C1 (stereo not given) ?
NTMT1 inh: inactive; FH mod: inactive

How did Cc1oc(-c2ccc(C(=O)NCc3ccccc3)cc2)nc1CS(=O)(=O)c1ccccc1 do in these assays?
HTT-AS act: inactive; GALC G270D up: inactive; NTMT1 inh: inconclusive; FH mod: inactive; GPR32 ag: inconclusive; HTT prom inh: inconclusive

What do the screens show for `Cc1ccc(OCC(=O)Nc2ccc(Cl)c(-c3nc4ncccc4o3)c2)cc1C`?
HTT-AS act: inactive; GALC G270D up: inactive; NTMT1 inh: inactive; FH mod: inactive; GPR32 ag: inactive; HTT prom inh: inactive

Results for COc1ccccc1NC(=O)CSc1nnc(NC(=O)Nc2ccc(C)cc2)s1 ?
HTT-AS act: inactive; GALC G270D up: inactive; NTMT1 inh: inactive; FH mod: inactive; GPR32 ag: 78; HTT prom inh: inconclusive

Results for Cc1ccc(C(Nc2ccccn2)c2ccc3cccnc3c2O)cc1 (stereo not given) ?
HTT-AS act: inactive; GALC G270D up: inactive; NTMT1 inh: inactive; FH mod: inactive; GPR32 ag: inconclusive; HTT prom inh: inconclusive

How did C=C(C(=O)OC)C1CCC2(C)C(O[C@@H]3O[C@H](CO)[C@@H](O)[C@H](O)[C@H]3O)CC(=O)C(C)C2C1O (stereo not given in full) do in these assays?
NTMT1 inh: inactive; FH mod: inactive

Results for Nc1ncnc2c1c(-c1cccc(OCc3ccccc3)c1)cn2C1CC(CN2CCCC2)C1 (stereo not given) ?
HTT-AS act: inactive; NTMT1 inh: 13µM; FH mod: inactive; HTT prom inh: inactive

Results for O=C(NCCc1csc2nc(-c3ccc(F)cc3)nn12)c1ccco1 ?
HTT-AS act: inactive; GALC G270D up: inactive; NTMT1 inh: inactive; FH mod: inactive; GPR32 ag: inactive; HTT prom inh: inactive

Results for Cc1c(Cl)cccc1NS(=O)(=O)c1ccc(NS(=O)(=O)c2ccc3c(c2)OCCO3)cc1 ?
HTT-AS act: inactive; GALC G270D up: inactive; NTMT1 inh: inactive; FH mod: inconclusive; GPR32 ag: 68.2; HTT prom inh: inactive

How did CCOC(=O)CCN(C(=O)c1ccc2c(c1)nc(CNc1ccc(C(=N)N)cc1)n2C)c1ccccn1 do in these assays?
NTMT1 inh: inactive; FH mod: inactive
